Compound activity from PubChem.
D1 antagonist = human D1 dopamine receptor antagonism | P21728 | HEK293 TREx D1 cells, calcium flux, dopamine EC80; active compounds read low | activity change, negative = inhibition, % at 10 µM | 360,000 tested, 3.2% active; in the data active = activity change below about -30%; also: % is scaled to controls: 0 for no effect and ±100 for the full control effect
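Inducible Hek293 Trex D1 cells (tetracycline, overnight, 30 C). Calcium dye 30–90 min RT. Antagonist mode: EC80 dopamine added after 180 s compound read.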
D1 PAM = enhances dopamine response at the human D1 receptor; P21728; HEK293 TREx D1 cells, calcium flux, dopamine EC20 potentiation; potentiation, % at 10 µM; 360,000 tested, 0.036% active; AID 504651; in the data active = potentiation above about 30%; also: 0% is about no effect
TRHR ag = activates the human TRH receptor; TRHR cells, calcium flux fluo-8, FDSS agonist mode; 360,000 tested, 0.18% active; AID 493084; activation, % at 2 µM; P34981; also: 0% is about no effect
Target sequence (P34981 whole entry, looked up): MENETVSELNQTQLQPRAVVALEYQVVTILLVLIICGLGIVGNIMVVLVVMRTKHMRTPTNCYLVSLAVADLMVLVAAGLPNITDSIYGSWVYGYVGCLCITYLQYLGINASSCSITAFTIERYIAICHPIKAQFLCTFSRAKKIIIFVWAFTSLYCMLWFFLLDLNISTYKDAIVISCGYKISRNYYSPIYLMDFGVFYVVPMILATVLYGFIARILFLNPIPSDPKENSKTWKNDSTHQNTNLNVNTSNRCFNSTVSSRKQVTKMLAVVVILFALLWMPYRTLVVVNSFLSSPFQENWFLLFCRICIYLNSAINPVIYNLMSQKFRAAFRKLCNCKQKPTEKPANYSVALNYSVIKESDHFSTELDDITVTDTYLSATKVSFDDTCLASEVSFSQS
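TRHR-expressing cells loaded with fluo-8 calcium dye; 23 nL library compound pin-transferred, kinetic FDSS fluorescence (Ex 480/Em 530) recorded about 180 s for agonist-induced calcium release, before a 10 nM TRH EC20 addition for potentiator mode.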
D1 ag = agonists of human D1 dopamine receptor | P21728 | HEK293 T-REx D1 cells, calcium flux, agonist mode | activation, % at 2 µM | 360,000 tested, 1% active | AID 504660; also: 0% is about no effect
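Tetracycline-induced HEK293 TREx D1 cells, force-coupled to calcium signalling, were dye-loaded with a no-wash calcium kit. Compound was pin-added after a 10 s baseline. Fluorescence was read kinetically at 1 cycle/s for 180 s, with calcium rises flagged as agonism.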
TRHR enhancer = allosteric enhancers of human TRH receptor | TRHR cells, fluo-8 calcium fluorescence, EC20 TRH enhancement | enhancement, % at 2 µM | 360,000 tested, 0.66% active | AID 493056; in the data active = enhancement above about 30%; also: 0% is about no effect
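TRHR-expressing cells loaded with fluo-8 calcium dye were read kinetically (ex 480/em 530) during compound addition, then stimulated with an EC20 of TRH (10 nM final). Enhancement of the Gq-mediated intracellular calcium response was scored.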
The depositor's hits bear a star. In the library only some 4.6% were active in any assay of this set; here they are far more common. Rule as the data show it, unless noted: active = activation above about 30%; inactive = the rest.

How did Cc1ccccc1CCN(C(=O)CN1C(=O)c2ccccc2S1(=O)=O)C(C(=O)NCC1CCCO1)c1ccncc1 (stereo unspecified) do in these assays?
D1 antagonist: -12; D1 PAM: 0; TRHR ag: 0; D1 ag: 1; TRHR enhancer: 3

What do the screens show for `C=CCNC(=O)c1onc(CSc2cccc(OC)c2)c1C(=O)NCC=C`?
D1 antagonist: -49*; D1 PAM: 0; TRHR ag: 0; D1 ag: 0; TRHR enhancer: -4

How did CCOc1ccc(NC(=O)CSc2cn(CC(=O)N3CCOCC3)c3ccccc23)cc1 do in these assays?
D1 antagonist: -1; D1 PAM: -3; TRHR ag: 0; D1 ag: -1; TRHR enhancer: -5

What do the screens show for `COc1ccc(OCC(=O)Nc2ccc(-c3nc4cc(C)c(C)cc4o3)cc2)cc1`?
D1 antagonist: -31*; D1 PAM: 1; TRHR ag: 2; D1 ag: 0; TRHR enhancer: 1

What do the screens show for `CCOC(=O)c1sc(NC(=O)CN2C(=O)NC3(CCCCCCC3)C2=O)c(C(=O)OCC)c1C`?
D1 antagonist: 9; D1 PAM: 5; TRHR ag: -1; D1 ag: 2; TRHR enhancer: -2

Results for Cc1cccc(N2CCN(C(=O)c3ccc(NC4=NC5CS(=O)(=O)CC5S4)cc3)CC2C)c1 (stereo unspecified) ?
D1 antagonist: 8; D1 PAM: 0; TRHR ag: 1; D1 ag: 0; TRHR enhancer: 11

Results for Cc1nn(-c2cccc(Cl)c2)c2c1C(c1cccnc1)C(C#N)=C(N)O2 (stereo unspecified) ?
D1 antagonist: -36*; D1 PAM: -1; TRHR ag: 0; D1 ag: 7; TRHR enhancer: 0

How did Cc1ccc2c(c1)N(C(=O)C1CCN(S(=O)(=O)c3c(C)noc3/C=C/c3ccccc3F)CC1)CCO2 do in these assays?
D1 antagonist: -39*; D1 PAM: 0; TRHR ag: 1; D1 ag: 10; TRHR enhancer: -6

Results for O=C(CCCc1ccccc1)NCCC1=CCCCC1 ?
D1 antagonist: -10; D1 PAM: -4; TRHR ag: -2; D1 ag: 0; TRHR enhancer: 0

How did CC(C)Nc1nc(NC(C)C)nc(OCCOC(=O)c2ccccc2)n1 do in these assays?
D1 antagonist: -5; D1 PAM: 0; TRHR ag: -1; D1 ag: -1; TRHR enhancer: -2

Results for Cc1ccc(NC(=O)CC(NC(=O)c2ccccc2Cl)c2ccccc2)nc1 (stereo unspecified) ?
D1 antagonist: -30*; TRHR ag: 0; D1 ag: 7; TRHR enhancer: -3

Results for COc1ccccc1-n1nc(-c2ccccc2)c2cnc3c(F)cc(F)cc3c21 ?
D1 antagonist: 30; D1 PAM: 2; TRHR ag: -1; D1 ag: 0; TRHR enhancer: -4

How did CC1=C(C(=O)OC(C)C)C(c2cccnc2)n2ncnc2N1 (stereo unspecified) do in these assays?
D1 antagonist: -34*; TRHR ag: 2; D1 ag: 1; TRHR enhancer: -3

What do the screens show for `COc1cc2[nH]c(=O)n(CCC(=O)NCCCN3CCN(c4ccccc4F)CC3)c(=O)c2cc1OC`?
D1 antagonist: -42*; D1 PAM: -9; TRHR ag: 0; D1 ag: 2; TRHR enhancer: -3

Results for Cc1ccccc1Cn1c(CN2CCC(C(=O)NCCN(C)C)CC2)cc2ccccc21 ?
D1 antagonist: -8; D1 PAM: -3; TRHR ag: 4; D1 ag: 45*; TRHR enhancer: 3

Results for O=C(NN=C1CCCC1)c1cc(Br)ccc1O ?
D1 antagonist: -18; D1 PAM: -5; TRHR ag: 1; D1 ag: 12; TRHR enhancer: 1

Results for CCOc1ncccc1C(=O)OCC(=O)Nc1ccc(C)c(S(=O)(=O)N(C)C)c1 ?
D1 antagonist: -1; D1 PAM: -3; TRHR ag: 0; D1 ag: 8; TRHR enhancer: 36*

How did CC(=O)N1CCc2c(sc(NC(=O)CSc3ccc(F)cc3)c2-c2nc3ccccc3s2)C1 do in these assays?
D1 PAM: -2; TRHR ag: 0; D1 ag: 2; TRHR enhancer: -3

How did COc1cccc(CNC(=O)c2cc3c(s2)-c2c(C)cccc2OC3)c1 do in these assays?
D1 antagonist: -36*; D1 PAM: -8; TRHR ag: 0; D1 ag: 2; TRHR enhancer: 14

How did COc1ccc(NS(=O)(=O)c2ccc(NC(=O)C3CC3)cc2)cc1 do in these assays?
D1 antagonist: -87*; D1 PAM: -12; TRHR ag: 0; D1 ag: 12; TRHR enhancer: -18

What do the screens show for `Cc1nn(-c2ccccc2)c(C)c1/C=N/NC(=O)c1cc(-c2cccs2)[nH]n1`?
D1 antagonist: -87*; D1 PAM: -13; TRHR ag: 1; D1 ag: 2; TRHR enhancer: 4

How did CC(C)c1nc(NCC2CCCO2)c(C#N)c2c1COC(C)(C)C2 (stereo unspecified) do in these assays?
D1 antagonist: 7; D1 PAM: -9; TRHR ag: 1; D1 ag: 2; TRHR enhancer: 2

How did COc1ccccc1NC(=O)NNC(=O)c1ccc2ccccc2c1O do in these assays?
D1 antagonist: -36*; D1 PAM: 1; TRHR ag: 0; D1 ag: 6; TRHR enhancer: -2

What do the screens show for `O=c1ccn(-c2cccc(C(F)(F)F)c2)nc1-c1ccn(-c2ccccc2)n1`?
D1 antagonist: -38*; D1 PAM: -4; TRHR ag: 0; D1 ag: -1; TRHR enhancer: -5

What do the screens show for `CCCCc1nn2c(=O)cc(COC(=O)c3ccc(NC(=O)CCc4ccccc4)cc3)nc2s1`?
D1 antagonist: 4; D1 PAM: -1; TRHR ag: 2; D1 ag: -1; TRHR enhancer: 2

How did CN(C)C(=O)c1ccc(NC(=O)c2cccc(S(=O)(=O)N3CCCc4ccccc43)c2)cc1 do in these assays?
D1 antagonist: -31*; D1 PAM: -4; TRHR ag: 0; D1 ag: 7; TRHR enhancer: 7

How did CCCS(=O)(=O)c1c(S(=O)(=O)CCC)c2cc(C(C)(C)C)ccn2c1C(=O)c1ccccc1 do in these assays?
D1 antagonist: -8; D1 PAM: -2; TRHR ag: -1; D1 ag: 10; TRHR enhancer: -7

Results for c1csc(-c2ccc3ccccc3n2)c1 ?
D1 antagonist: 6; D1 PAM: 1; TRHR ag: 0; D1 ag: 1; TRHR enhancer: 2

How did CCOC(=O)C1CCN(C(=O)c2cc3cc(Br)ccc3oc2=O)CC1 do in these assays?
D1 antagonist: 34; D1 PAM: -4; TRHR ag: 0; D1 ag: -1; TRHR enhancer: -4

What do the screens show for `Cc1ccc(NC(=O)COC(=O)Cc2c[nH]c3ccccc23)cc1C`?
D1 antagonist: -75*; D1 PAM: -4; TRHR ag: 0; D1 ag: 1; TRHR enhancer: 7
